# Screens from PubChem BioAssay.
# dFosB activator: activators of delta FosB homodimer, primary screen, biochemical, fluorescence polarization, TAMRA-CDK5 oligo, single point | actives 0.99% (n = 340,000) | activation, % at 25 µM | purified delta FosB; percent of positive-control signal above neutral wells | Protein FosB (Mus musculus), P13346 | AID 493131, 2011;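 active = mean activation above about 17%, with every replicate also reaching it, limit read from the data, passing the limit was not always enough; inconclusive = only one of the two conditions met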
# TPT1 inhibitor: Candida albicans TPT1 enzyme inhibitors, primary screen, biochemical, fluorescence polarization | recombinant caTPT1, FP RNA substrate dephosphorylation | inhibition, % at 5 µM | actives 0.81% (n = 300,000) | AID 1962, 2009;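 active = inhibition above the mean of all tested compounds plus 3 SD, set per screening campaign, cut at about 24% in these data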;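 note: plate controls were DMSO alone for no effect and ferristatin control at 100 nM for full effect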
# GRIN3A LBD mod: binders of NR3A ligand-binding domain, primary screen, biophysical, differential scanning fluorimetry, uHTS; NR3A LBD differential scanning fluorimetry, Tm shift; 0% = protein alone, 100% = glycine-bound protein; Tm shift relative to glycine control, % at 25 µM; actives 2.5% (n = 340,000); AID 1259313, 2017;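 active = melting temperature shift of at least 10% of the positive control shift, at one fixed dose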
# ZTA counter: ZTA (EBV) inhibition in EBNA-1 counter-screen; ZTA-DNA binding, fluorescence polarization; AID 2234; P03206; inhibition, % at 11 µM; actives 0.15% (n = 320,000); in the data active = inhibition above about 33%
# Target sequence (P03206 whole entry, looked up): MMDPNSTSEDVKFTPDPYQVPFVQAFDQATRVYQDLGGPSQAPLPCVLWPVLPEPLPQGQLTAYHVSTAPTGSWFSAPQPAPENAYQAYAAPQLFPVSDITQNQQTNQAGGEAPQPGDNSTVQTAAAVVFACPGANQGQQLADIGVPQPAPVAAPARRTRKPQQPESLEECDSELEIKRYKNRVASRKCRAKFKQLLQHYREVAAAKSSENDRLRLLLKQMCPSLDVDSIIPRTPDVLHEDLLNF
# Rpn11 block: Rpn11 (PSMD14) deubiquitinase inhibitors, primary screen, biochemical, fluorescence polarization, uHTS. 26S proteasome non-ATPase regulatory subunit 14 (Homo sapiens), O00487. actives 0.59% (n = 360,000). inhibition, % at 20 µM. human 26S proteasome, Ub4-pepOG fluorescence polarization; 20S core pre-blocked with epoxomicin;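 active = inhibition at 20 µM, scaled to each plate's controls, above about 33%, limit read from the data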
# Target sequence (O00487 whole entry, looked up): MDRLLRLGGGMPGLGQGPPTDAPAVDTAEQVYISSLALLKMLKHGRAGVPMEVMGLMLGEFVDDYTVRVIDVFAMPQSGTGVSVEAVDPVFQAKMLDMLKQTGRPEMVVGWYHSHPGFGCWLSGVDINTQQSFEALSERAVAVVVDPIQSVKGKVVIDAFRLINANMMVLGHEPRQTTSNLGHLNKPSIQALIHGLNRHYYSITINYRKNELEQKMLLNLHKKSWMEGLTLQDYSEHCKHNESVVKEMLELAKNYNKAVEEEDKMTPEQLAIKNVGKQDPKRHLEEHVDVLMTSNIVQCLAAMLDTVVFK
# EBNA-1 inhibitor: EBNA-1 DNA-binding inhibitors, primary screen, biochemical, fluorescence polarization; inhibition, % at 14.8 µM; actives 0.34% (n = 300,000); AID 1950, 2009; in the data active = inhibition above about 28%
# * marks the source's active call; other numbers are inactive results; ? = inconclusive; nt = no result shown. Most compounds without a hit are left out; they make up all but 4.5% or so of the library.
SMILES,dFosB activator,TPT1 inhibitor,GRIN3A LBD mod,ZTA counter,Rpn11 block,EBNA-1 inhibitor
O=C(Nc1ccc(Br)cc1F)c1ccc2c(c1)N(Cc1ccccc1)C(=O)CS2=O (stereo unspecified),-18,2,14*,8,9,-1
CNC(=O)CC1C(=O)N(c2ccc(Cl)cc2)C(=S)N1NC(=O)c1cccc(F)c1 (stereo unspecified),6,-1,0,4,15,4
COc1cccc(CNC(=O)c2ccccc2NC(=O)C2=C(C)OCCS2)c1OC,-12,-2,112*,0,4,1
Cc1ccc(S(=O)(=O)Nc2ccc(-c3csc(-c4ccccc4)n3)cc2)cc1,-7,0,24*,-6,2,3
N#CCC(=O)Nc1ccc(C(F)(F)F)cc1N1CCOCC1,0,4,-1,20,3,-9
O=C(N/N=C/c1ccco1)c1cc2ccccc2o1,-9,1,-8,-11,-7,8
O=C(Cn1nnc2ccccc2c1=O)NCCc1ccccc1,3,-2,18*,-3,-1,4
Cc1ccc(C(=O)c2ccccc2C(=O)OCC(=O)Nc2ccc(SC(F)F)cc2)cc1,-12,-9,-486,-15,8,-5
O=C(CNC(=O)c1ccco1)Nc1ccc(Cl)cc1,-2,-3,-1,-6,-4,5
CCCCCCCCNCCS(=O)(=O)NCCCCCCCC,-1,nt,-1,nt,-9,nt
CCOC(=O)c1c(-c2ccc(C)o2)csc1NC(=O)CN1CCOCC1,-13,0,-1,-2,-3,0
CNC(=O)c1cc(Oc2ccc(NC(=O)Nc3ccc(Cl)c(C(F)(F)F)c3)cc2)ccn1,9,nt,12*,23,6,nt
O=C(OC(C(=O)Nc1ccc(Cl)c(C(F)(F)F)c1)c1ccccc1)C1=COCCO1 (stereo unspecified),-5,-2,13*,1,-3,3
OC1CCCN(Cc2ccc3ccc4cccc5ccc2c3c45)C1 (stereo unspecified),68*,0,-4,3,-6,0
N#Cc1c(-c2ccc(Cl)cc2)n(O)c2ccccc12,-2,nt,23*,nt,6,nt
Cc1cc(C#Cc2c(-c3ccccc3)n(C)c3ccccc23)ccc1F,5,5,-9,-12,30,9
Cc1c(Cl)c([N+](=O)[O-])nn1CCCC(=O)Nc1cccc(Cl)c1Cl,-1,-4,-22,3,6,10
O=c1[nH]c2cc3c(cc2cc1C(c1nnnn1Cc1ccccc1)N1CCCc2ccccc21)OCO3 (stereo unspecified),nt,5,-1,3,nt,1
CCOc1ccc(/C=C(\C(=O)O)c2ccc(S(=O)(=O)N3CCOCC3)s2)cc1OC,5,4,12*,5,-4,9
Cc1ccc(OCC(=O)Nc2ccc(NC(=O)c3ccco3)cc2)c(C)c1,2,2,29*,-14,-2,-12
CN(CC(=O)Nc1ccc(Cl)c(C(F)(F)F)c1)C(=O)Cc1c[nH]c2ccccc12,-3,-1,12*,-6,-2,-10
COc1cccc(C(C)(O)c2nc(-c3ccc(S(C)(=O)=O)cc3)cs2)c1 (stereo unspecified),nt,nt,nt,nt,-8,nt
Nc1nonc1-n1nnc(C(=O)N/N=C/c2c(F)cccc2Cl)c1-c1ccc2c(c1)OCO2,4,1,-2,1,-3,18
COc1ccc(-c2cc(-c3nnc(COC(=O)C4CC4)o3)c3ccccc3n2)cc1OC,-11,-3,-1,9,16,0
COc1cc(NC(=O)c2cccc(C)c2)ccc1NC(=O)c1cc2ccccc2o1,3,-3,33*,6,8,4
SMILES,dFosB activator,TPT1 inhibitor,GRIN3A LBD mod,ZTA counter,Rpn11 block,EBNA-1 inhibitor
COc1cccc(OC)c1-c1nn2c(-c3cc(-c4ccccc4)n[nH]3)nnc2s1,-14,15,0,165*,22,60*
CC(C)N1C(=O)S/C(=C/c2ccc3c(c2)n(C)c(=O)n3C)C1=O,-12,-5,-1,-4,10,14
COc1ccc(CC(=O)OCC(=O)Nc2cc(Cl)ccc2C)cc1,-7,nt,-3,nt,7,nt
Clc1nssc1=Nc1nncs1,-4,nt,25*,8,19,nt
COc1ccc(/C=C/C(=O)NCC(=O)N/N=C/c2cccs2)cc1,-2,0,-18,-10,-7,5
Cc1cccc(OCC(=O)Nc2ccc(NC(=O)c3ccccc3)cc2)c1,-7,-1,12*,7,4,6
CCCCS(=O)(=O)CC(COc1ccccc1)OC(=O)c1ccccc1 (stereo unspecified),-8,0,14*,-17,-2,-6
O=[N+]([O-])c1ccccc1N/N=C/c1c[nH]c2ccccc12,0,2,16*,-14,-2,2
O=C(N/N=C/c1cccc(O)c1)c1ccc(NC(=O)C2CCCCC2)cc1,-5,nt,10*,nt,7,nt
COC(=O)c1cn[nH]c1NC(=S)Nc1ccc(Cl)c(Cl)c1,9,1,11*,1,2,5
O=C(Cc1ccc2c(c1)OCCO2)N1CCN(c2ccccc2)CC1,-7,-2,0,-12,0,3
CNC(=O)CN(c1ccc(C23CC4CC(CC(C4)C2)C3)cc1)S(C)(=O)=O,3,3,-6,-18,-3,2
COc1ccc(NS(=O)(=O)c2ccc3oc(SCc4ccc(F)cc4)nc3c2)cc1,3,0,13*,12,-5,6
CC(=O)Nc1cccc(-c2ccnc3c2CC(C(=O)Nc2cccc(N(C)C)c2)O3)c1 (stereo unspecified),nt,nt,nt,nt,0,nt
COc1ccc2oc(C(=O)NC(C)c3ccccn3)c(C)c2c1 (stereo unspecified),2,nt,-1,nt,2,nt
COc1cc(OC)cc(C(=O)Nc2nnc(NC(=S)Nc3ccccc3)s2)c1,-5,-4,26*,5,0,13
C[C@H]1CCC2[C@](C)(CO)[C@@H](O)CC[C@]2(C)[C@@]12CCC(CO)(CCO)O2 (stereo partly specified),-1,2,1,-9,-2,3
O=C(N/N=C/c1ccc2c(c1)OCO2)c1ccc(COCC(F)(F)C(F)F)cc1,-1,0,-8,11,42*,6
CCn1c(CSc2nnc(-c3ccncc3)n2C)nc2cc(C(=O)O)ccc21,-73,-4,-3,43*,-5,30*
Cc1c(C(=O)N2CCN(CCc3ccccn3)CC2)oc2ccc(Cl)cc12,-8,-1,-1,-10,-2,9
COc1ccc2c(c1)c(C(C)=O)c(C)n2-c1ccccc1OC,-7,-4,-1,-1,-6,-11
